Experimental data: PubChem BioAssay (NCI)
The panel holds about 83,000 compounds, 20% with a hit somewhere; the sample as a whole holds those more often.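 Assay: single dose, 48 h. Readout: percent growth (0 = no net growth; negative = cell death). Active: <10.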 A number with no mark means an inactive call. Calls of active or inactive are those of the source.

Experiments:
Test in all cases: NCI-60 one-dose screen, 48 h (100 = growth as untreated, 0 = no growth, -100 = all killed)
Details in all cases: 10 µM unless noted
SR leukemia = tested on: SR leukemia
OVCAR-8 ovarian = tested on: OVCAR-8 ovarian
OVCAR-5 ovarian = tested on: OVCAR-5 ovarian
OVCAR-4 ovarian = tested on: OVCAR-4 ovarian
SK-OV-3 ovarian = tested on: SK-OV-3 ovarian
IGROV1 ovarian = tested on: IGROV1 ovarian
OVCAR-3 ovarian = tested on: OVCAR-3 ovarian
HS 578T breast = tested on: HS 578T breast
NCI/ADR-RES ovarian = tested on: NCI/ADR-RES ovarian
RPMI-8226 leukemia = tested on: RPMI-8226 leukemia

Row | SMILES | growth (SR leukemia) | growth (OVCAR-8 ovarian) [%] | growth (OVCAR-5 ovarian) [%] | growth (OVCAR-4 ovarian) | growth (SK-OV-3 ovarian) [%] | growth (IGROV1 ovarian) [%] | growth (OVCAR-3 ovarian) | growth (HS 578T breast) | growth (NCI/ADR-RES ovarian) | growth (RPMI-8226 leukemia) [%]
1 | COc1ccc(/C=C2/C(=O)NC(SCC(=O)N3CCN(c4cc5c(cc4F)c(=O)c(C(=O)O)cn5C4CC4)CC3)=NC2N)cc1OC (stereo unspecified) | 108% | 106 | 104 | 107% | 121 | 107 | 107% | 105% | 104% | –
2 | O=C(/C=C/c1cc(-c2ccc3c(c2)OCO3)n[nH]1)c1ccc2c(c1)OCO2 | 44.5% | 86.9 | – | 71.3% | 109 | 91.6 | 90.7% | 95.2% | 102% | 56.6
3 | O=C(NCCNc1nccc(-n2ccc3cccnc32)n1)c1ccc(C(F)(F)F)cc1 | 105% | 103 | 106 | 100% | 99.7 | 103 | 109% | 106% | 105% | –
4 | CC12CCCC(CC(=O)c3[nH]c4ccccc4c31)C2 (stereo unspecified) | 15.5% | 31.1 | 34.6 | 60.7% | 53.4 | 24.6 | -26.1% (active) | 12.8% | 5.24% (active) | –
5 | Fc1ccccc1-c1nc(-c2nc3cc(Cl)c(Cl)cc3[nH]2)c2ccccn12 | 20.7% | 68.4 | – | 1.61% (active) | 83.7 | 21.9 | 70.5% | 44% | 76% | 74.7
6 | c1cc(C2=N[C@@H]3c4ccccc4C[C@@H]3O2)nc(C2=N[C@@H]3c4ccccc4C[C@@H]3O2)c1 | 101% | 106 | 98.3 | 99.6% | 117 | 104 | 109% | 98.2% | 98.7% | –
7 | COc1cc(C2C3=C(COC3=O)Nc3cc4c(cc32)CCC4)cc2c1OCO2 (stereo unspecified) | 5.8% (active) | 24.5 | – | 43.5% | 17.4 | 23.2 | -47.9% (active) | 28.4% | -16.6% (active) | 23.2
8 | CC(C)OC(=O)N1CCOCC1 | 109% | 95.6 | – | 95.5% | 98.1 | – | 115% | 97.5% | 108% | 107
9 | COc1cc(C2CC(c3ccc4c(c3)OCO4)=NN2C(C)=O)cc(OC)c1OC (stereo unspecified) | 19.9% | 42 | – | 54.5% | 10.6 | – | -5.71% (active) | -7.69% (active) | 4% (active) | 39.2
10 | CCCCCCCCCCCCCCCCNC(=O)OC(C)C | 1.69% (active) | 63.8 | – | -39.2% (active) | 69.7 | – | 19.5% | 78.2% | 65.9% | 80.1
11 | C=C1CCC2C(C)(CO)C(O)CCC2(C)C1C/C=C1/C(=O)OCC1Oc1ccccc1C (stereo unspecified) | 50.7% | 72.5 | 91.8 | 74.8% | 122 | 73.7 | 34.3% | 105% | 81.1% | –
12 | C=C1CCC2C3(C)COC(C)(C)OC3CCC2(C)C1C/C=C1/C(=O)OCC1Oc1ccccc1OC (stereo unspecified) | 28.9% | 81.1 | 101 | 60.7% | 114 | 76.2 | 31.3% | 113% | 85.6% | –
13 | COc1cc(C2CC(c3ccc4c(c3)OCO4)=NN2C=O)cc(OC)c1OC (stereo unspecified) | 33.5% | 53.9 | – | 57.7% | 24.7 | – | -29% (active) | 8.51% (active) | 15.5% | 52.8
14 | C=C1CCC2C(C)(CO)C(O)CCC2(C)C1CC(NCc1ccccc1)C1=CCOC1=O (stereo unspecified) | 99.8% | 94 | 94.3 | 97.8% | 105 | 102 | 105% | 104% | 95.9% | –
15 | COc1ccc(-c2c(N)n[nH]c2-c2cc(OC)c3c(c2)OCCO3)cc1 | -6.97% (active) | 83.5 | – | 101% | 90.2 | 85.9 | 76.2% | 86.2% | 63.8% | 74.7
